Experimental data: PubChem BioAssay (Tox21)
Results filed as inconclusive are left out. A call without a number means that no potency is given here. Active and inactive are the calls of the source. Calls come from the whole dose curve; as a rule, active = well fitted inhibition curve with a large enough effect in the signal ratio in the repeat runs (not every such curve was filed as active); inconclusive = weak or mixed curves, or effect the other way; inactive = no such curve, though single readings can be large or run the other way; the % refers to the signal ratio.

target: Estrogen receptor beta (Homo sapiens) (UniProt Q92731); assay: qHTS assay to identify small molecule antagonists of the estrogen receptor beta (ER-beta) signaling pathway (AID 1259378); conditions: ER-beta-UAS-bla HEK293T, beta-lactamase FRET ratio, 16 h; series mostly up to 92.4 µM
Sequence (Q92731 whole entry, looked up): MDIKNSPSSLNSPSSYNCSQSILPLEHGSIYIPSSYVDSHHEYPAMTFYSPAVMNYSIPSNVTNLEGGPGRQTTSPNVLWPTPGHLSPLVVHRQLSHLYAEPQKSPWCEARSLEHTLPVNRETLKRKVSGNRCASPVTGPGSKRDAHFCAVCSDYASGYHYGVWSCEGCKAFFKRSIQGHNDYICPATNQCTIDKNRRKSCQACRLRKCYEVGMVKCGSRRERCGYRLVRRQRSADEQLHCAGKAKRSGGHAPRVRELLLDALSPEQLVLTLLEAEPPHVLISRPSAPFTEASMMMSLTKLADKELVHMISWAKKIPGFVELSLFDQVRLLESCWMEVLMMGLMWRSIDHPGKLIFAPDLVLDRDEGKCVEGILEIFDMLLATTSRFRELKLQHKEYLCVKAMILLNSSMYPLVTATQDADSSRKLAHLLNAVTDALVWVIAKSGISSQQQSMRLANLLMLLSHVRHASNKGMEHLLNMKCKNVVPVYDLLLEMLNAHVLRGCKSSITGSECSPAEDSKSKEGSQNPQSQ
Description: National Center for Advancing Translational Sciences [NCATS]
NIH Chemical Genomics Center [NCGC]
U.S. Environmental Protection Agency [EPA]
National Institutes of Environmental Health Sciences [NIEHS]
National Toxicology Program [NTP]
U.S. Food and Drug Administration [FDA]
Estrogen receptor (ER), a nuclear hormone receptor, plays an important role in development, metabolic homeostasis and reproduction. Two subtypes of ER, ER-alpha and ER-beta, have similar expression patterns with some uniqueness in both types. Endocrine disrupting chemicals (EDCs) and their interactions with steroid hormone receptors like ER causes disruption of normal endocrine function. To identify the compounds that inhibit ER signaling, an ER-beta-UAS-bla GripTite cell line (Life Technologies, Madison, WI, USA) containing a beta-lactamase reporter gene under the control of an UAS response element was used to screen Tox21 10K compound library.
Tox21 Assay Protocol Summary:
ER-beta-UAS-bla HEK293T cells were dispensed at 2,000 cells/4 uL of assay medium containing 2% charcoal stripped FBS per well into black wall/clear-bottom 1536-well plates using a Multidrop Combi (ThermoFisher Scientific, Waltham, MA) dispenser. After the assay plates were incubated at a 37C and 5% CO2 for 6 hr, 23 nL of compounds dissolved in DMSO, positive controls or DMSO only was transferred to the assay plate by a Pintool station (Kalypsys, San Diego, CA), followed by addition of 1 uL (1nM as final concentration) of 17-beta-estradiol (E2) in assay medium using a BioRAPTR FRD (Flying Reagent Dispenser, Aurora Discovery, San Diego, CA). The plates were incubated at 37C and 5% CO2 for 16 hr. Then 1 uL of LiveBLAzerTM B/G FRET substrate was added using a Flying Reagent Dispenser, the plates were incubated at room temperature for 2 hours, and fluorescence intensity was measured by an Envision plate reader (PerkinElmer, Shelton, CT).
Potency is the fitted concentration of half-maximal effect.

Row | Structure (SMILES) | Potency | activity, negative = inhibition
1 | O=C1CCCCCO1 | inactive | 
2 | CC(C)CC=O | inactive | 
3 | NCc1ccccc1 | inactive | 
4 | CCCCOc1cc(C(=O)OCCN(CC)CC)ccc1N | inactive | 
5 | COCCOCCOCCOCCOC | inactive | 
6 | CC(=O)CC(=O)c1ccccc1 | inactive | 
7 | N=C(N=C(N)N)N1CCOCC1 | inactive | 
8 | CCCC(=O)OCC | inactive | 
9 | O=C(O)/C=C/c1cnc[nH]1 | inactive | 
10 | O=C(c1ccc(O)cc1)c1ccc(O)cc1 | inactive | 
11 | CC(C(=O)O)c1ccc(-c2ccccc2)c(F)c1 (stereo not given) | inactive | 
12 | O=C(CCN1CCN2CCCC2C1)N1c2ccccc2Sc2ccc(Cl)cc21 (stereo not given) |  | -12.6% [at 19 µM] (inactive)
13 | CC(=O)[C@@]1(O)CC[C@H]2[C@@H]3C[C@H](C)C4=CC(=O)CC[C@]4(C)[C@H]3CC[C@@]21C | inactive | 
14 | CCCC(C)C | inactive | 
15 | CC1=CC(=O)/C(=C(/C)O)C(=O)O1 | inactive | 
16 | C=C(C)C(=O)OCCOc1ccccc1 | inactive | 
17 | CCCCCOC(=O)COc1cc(N2C(=O)C3=C(CCCC3)C2=O)c(F)cc1Cl | inactive | 
18 | CC(C)CCCC(C)CCO (stereo not given) | inactive | 
19 | CC(C)(C)C(=O)OCOP(=O)(COCCn1cnc2c(N)ncnc21)OCOC(=O)C(C)(C)C | inactive | 
20 | O=CNc1ccccc1 | inactive | 

Row | Structure (SMILES) | Potency | activity, negative = inhibition
21 | CC1(C)CCC(C)(C)c2cc(NC(=O)c3ccc(C(=O)O)cc3)ccc21 | 18.8 µM (active) | 
22 | Cc1ccc(C(N)=O)cc1N | inactive | 
23 | O=C(O)C1CCC(C(=O)O)CC1 (stereo not given) | inactive | 
24 | CNS(=O)(=O)Cc1ccc2[nH]cc(CCN(C)C)c2c1 | inactive | 
25 | Oc1ccc(O)c2c(O)cccc12 | inactive | 
26 | COc1ccc(C(C)=O)cc1 | inactive | 
27 | COC(=O)C(C)=O | inactive | 
28 | C=CCCCCCC | inactive | 
29 | CN1CCC(=C2c3ccccc3C=Cc3ccccc32)CC1 | inactive | 
30 | c1ccc(CNCc2ccccc2)cc1 | inactive | 
31 | Cc1occc1S | inactive | 
32 | CCCCCOC(=O)c1ccc(O)cc1 | 24.6 µM (active) | 
33 | c1ccc(OCc2ccc(CCCN3CCOCC3)cc2)cc1 | inactive | 
34 | CCC(=O)OC(C)(C)C1CC=C(C)CC1 (stereo not given) | inactive | 
35 | CC/C(=C\C(=N/O)C(N)=O)C(C)[N+](=O)[O-] (stereo not given) | inactive | 
36 | CC(CN)CCCN (stereo not given) | inactive | 
37 | O=C(NN1CCCC1)NS(=O)(=O)c1ccc(Cl)cc1 | inactive | 
38 | CCN1CCC[C@H]1CNC(=O)c1c(OC)ccc(Br)c1OC | inactive | 
39 | CN1CCN(C2=Nc3ccccc3Sc3ccc(Cl)cc32)CC1 | inactive | 
40 | O=[N+]([O-])c1cc[n+]([O-])cc1 | 43.3 µM (active) | 
